The first assay deals with LXRb homodimer (NR concentration 270 nM). In words: PBM binding z-score (relative to random genomic background probes); higher = stronger binding; sequences stand for … in GC…GCGATTGACAGCGTAGAATGAAGG
The method in brief:
(§1)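 Scanned fluorescence from custom Agilent 4×180K protein-binding microarrays was regression-normalized. Binding z-scores use random background probes as reference. Ligand-free nuclear receptor dimers were incubated on the arrays for 1 h and detected with antibodies against each partner (one per run).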
ACAGACAGGTGATGAAGGTAACTCCGGCTATCAT: the PBM binding z-score was -0.444.
Regarding GCGACTGGGGCAAAGCAGGTGACCATAAGGTTGG, the PBM binding z-score was -1.48.
On the same count and under the same terms, with GCTATTAGTTGAAAGGGCAAACGAATGATTCTCG the figure was -0.0679; with AGAATGAGGTTATTAAGATCAGGCAATTGCGGTC, -0.00931; with ATCTCTAGGTAAAAGTTCCGTGAATCCCGAGGAT, 0.845.
In turn, GCTTGCAGATCAAGGTTAAGAAAGACTAAGCTAA registered a PBM binding z-score of -0.936.
Still for that read-out and setting: with ACTAGCAGGCCAAGGGTCACTCCAGATTAGTCCG the figure was -0.313; with ATCGGAAGGTCGAAGGTGAGTATACCCACCCGAA, -0.0206; with CCGACTGGGGCAAAGGTTACCATCCTCAGTACGA, -0.941.
CCTACTGGGCAAAGGTCATTGATCAGTCAAAGCA returned a PBM binding z-score of 0.805.
As for ATCTCTAGGTAAAGATAGTACAGTGAATGCAAAT, the PBM binding z-score was found to be 0.424.
The same measure, in the same setting: with CATACAGGGTCAGCTAGGCCAGAGCAGGGACGGC the figure was 0.561; with ATCTATAGGTAAAAGTTCAGTGAATCCCGAGGAT, 0.602; with ATCGAAAGGTCGAGGTGAGTCTAGAGAAAGGGAA, 0.53.
Turning to TCTCGTAGATCAATAGAGGTTAAGAAAGTGCGCT, the PBM binding z-score was -0.598.
GCGACTGGGGCAAAGCAGGTTTCCATAAGGTTGG had a PBM binding z-score of -0.53.
Still for that read-out and setting: then ACATGTAGGTTATCGGGTCATTCAGTTTGCGCAT, with 1.7.
On the same count and under the same terms, then CCGAGTAGGTTACGGGGCATTCAGGCAACGGTGA, with -0.641.
Same read-out and setting: with GTGCCAAGGTGAATAGGTCGTTGATGAGTAGGCG the figure was -0.536; with GATACAGGGCCAAGGCCAGAGTACGCGTATTGAT, -1.09; with CCTACTGGGCCATCAGGGCATTGATATCAACGTT, -0.886.
The sequence ATCTCTAGGTAACCAAGTTAAGTGAATGCCGAAC yielded a PBM binding z-score of 0.551.
Same read-out and setting: with ACTAGCAGGCCATGGGTCACTCAAGATTAGTCCG the figure was -0.564; with CGTCAAAGTTCAAGGTAACGAAACAGAAAGCAGC, 0.914.
Same read-out and setting: with TTACCAAGGTGAAGGTTGTTGATCCCTCTGTAGA the figure was -0.706; with TCTAGTTGGTCACGGAGGTCTCACACGACGGGTA, -0.332; with CGTCCAAGGTCAGCAGGTCAGTGAAAGCGACGTG, -0.277.
Same read-out and setting: then CCTGCTATGTCAATGGTCAGCTAAAGCAGCTCGC, with -0.272.
Take CCGACTGGGGCAAAGGTTACCATTCTCAGTACGA: the PBM binding z-score was -0.949.
On the same count and under the same terms, then CGTCCAAGGTCAGCGAGGTCAGTGAATGCCGAGT, with 0.00119; and AGTCAAAGTTCACTAGCTAACGTAAGATTCAGCT, with 1.11; and TCAATTAGTTGAAGGGCAACCGACGAGTCCGTTT, with -0.169.
On the same count and under the same terms, then TCTCGGAGGACACGAAAGGTTAGAGCTCGACATC, with -0.852.
Still for that read-out and setting: then TGAATGAGGTTATAAGATCAGGGAGCGTTGCAAA, with -0.471; and TCTGCTAGGTCAACGAAGGTCAGCTAATCTGCTA, with 0.162.
TCTTGTAGATCAACAGGAGGCTAAGAAAGATCGA displayed a PBM binding z-score of -0.588.
For the sequence CTCGAAAGGTCGGGTGAGGTGAGTATACGGATAA, the PBM binding z-score was 0.195.
Same read-out and setting: with TAGCATAGGTCATTCAGGGGCCAGTATAGAAAGC the figure was 1.73; with ATGCCAAGGTGATCGTGAGGTCGTTGATACTAAC, -0.844.
Still for that read-out and setting: with GAATATAGGTAATACAAGGTGAAAGTCCGATTGT the figure was 0.0272.

The subject of the next assay is PPARa:RXRa (NR concentration 270 nM, RXRa partner concentration 90 nM). The description is as above. The gist of the method: as §1
As to ACAGACAGGTGATGAAGGTAACTCCGGCTATCAT, the PBM binding z-score amounted to 0.23.
Same read-out and setting: then GCGACTGGGGCAAAGCAGGTGACCATAAGGTTGG, with 1.09; and GCTATTAGTTGAAAGGGCAAACGAATGATTCTCG, with 2.7; and AGAATGAGGTTATTAAGATCAGGCAATTGCGGTC, with 2.58.
Same read-out and setting: with ATCTCTAGGTAAAAGTTCCGTGAATCCCGAGGAT the figure was 1.5.
Same read-out and setting: with GCTTGCAGATCAAGGTTAAGAAAGACTAAGCTAA the figure was 1.25; with ACTAGCAGGCCAAGGGTCACTCCAGATTAGTCCG, 4; with ATCGGAAGGTCGAAGGTGAGTATACCCACCCGAA, 3.18.
Turning to CCGACTGGGGCAAAGGTTACCATCCTCAGTACGA, the PBM binding z-score was determined as 5.49.
Same read-out and setting: then CCTACTGGGCAAAGGTCATTGATCAGTCAAAGCA, with 5.63; and ATCTCTAGGTAAAGATAGTACAGTGAATGCAAAT, with 0.263; and CATACAGGGTCAGCTAGGCCAGAGCAGGGACGGC, with 4.35.
In the case of ATCTATAGGTAAAAGTTCAGTGAATCCCGAGGAT, the PBM binding z-score was 3.99.
On the same count and under the same terms, then ATCGAAAGGTCGAGGTGAGTCTAGAGAAAGGGAA, with 4.63; and TCTCGTAGATCAATAGAGGTTAAGAAAGTGCGCT, with 1.62.
The same measure, in the same setting: then GCGACTGGGGCAAAGCAGGTTTCCATAAGGTTGG, with 0.542; and ACATGTAGGTTATCGGGTCATTCAGTTTGCGCAT, with 4.49; and CCGAGTAGGTTACGGGGCATTCAGGCAACGGTGA, with 2.14.
Consider GTGCCAAGGTGAATAGGTCGTTGATGAGTAGGCG, for which the PBM binding z-score stood at 2.12.
The same measure, in the same setting: with GATACAGGGCCAAGGCCAGAGTACGCGTATTGAT the figure was -0.662; with CCTACTGGGCCATCAGGGCATTGATATCAACGTT, 0.0503.
Same read-out and setting: with ATCTCTAGGTAACCAAGTTAAGTGAATGCCGAAC the figure was 0.58; with ACTAGCAGGCCATGGGTCACTCAAGATTAGTCCG, 2.85; with CGTCAAAGTTCAAGGTAACGAAACAGAAAGCAGC, 4.7.
Sequence TTACCAAGGTGAAGGTTGTTGATCCCTCTGTAGA returned a PBM binding z-score of 1.61.
On the same count and under the same terms, with TCTAGTTGGTCACGGAGGTCTCACACGACGGGTA the figure was 1.16; with CGTCCAAGGTCAGCAGGTCAGTGAAAGCGACGTG, 4.76; with CCTGCTATGTCAATGGTCAGCTAAAGCAGCTCGC, -0.207.
On the same count and under the same terms, with CCGACTGGGGCAAAGGTTACCATTCTCAGTACGA the figure was 5.42; with CGTCCAAGGTCAGCGAGGTCAGTGAATGCCGAGT, 5; with AGTCAAAGTTCACTAGCTAACGTAAGATTCAGCT, 3.91.
The same measure, in the same setting: with TCAATTAGTTGAAGGGCAACCGACGAGTCCGTTT the figure was 0.684.
Take TCTCGGAGGACACGAAAGGTTAGAGCTCGACATC: the PBM binding z-score is 1.46.
The same measure, in the same setting: with TGAATGAGGTTATAAGATCAGGGAGCGTTGCAAA the figure was 2.63; with TCTGCTAGGTCAACGAAGGTCAGCTAATCTGCTA, 4.32.
The sequence TCTTGTAGATCAACAGGAGGCTAAGAAAGATCGA displayed a PBM binding z-score of -0.00556.
On the same count and under the same terms, then CTCGAAAGGTCGGGTGAGGTGAGTATACGGATAA, with 3.49.
Same read-out and setting: with TAGCATAGGTCATTCAGGGGCCAGTATAGAAAGC the figure was 5.15.
The same measure, in the same setting: then ATGCCAAGGTGATCGTGAGGTCGTTGATACTAAC, with 1.55; and GAATATAGGTAATACAAGGTGAAAGTCCGATTGT, with 2.77.

Values taken from the supplement of paper PMC6555819.
